# Source: publication PMC7862700, “An all-to-all approach to the identification of sequence-specific readers for epigenetic DNA modifications on cytosine”
# Key:
# Experiment in all cases: DAPPL (digital affinity profiling via proximity ligation, sequencing); 10 mM Tris-HCl pH 7.5, 50 mM NaCl, 1 mM DTT, 4% glycerol, room temperature, 30 min; GST-TFs on glutathione beads, 16-mer random dsDNA library, 0.1% formaldehyde crosslink after washing; high values mean tight binding
# Conditions in all cases: protein: recombinant; tags: N-terminal GST; dsDNA, one strand shown
# GABPA = biological target: T1, GABPA (Homo sapiens, UniProt Q06546 1-454)
# T1 sequence: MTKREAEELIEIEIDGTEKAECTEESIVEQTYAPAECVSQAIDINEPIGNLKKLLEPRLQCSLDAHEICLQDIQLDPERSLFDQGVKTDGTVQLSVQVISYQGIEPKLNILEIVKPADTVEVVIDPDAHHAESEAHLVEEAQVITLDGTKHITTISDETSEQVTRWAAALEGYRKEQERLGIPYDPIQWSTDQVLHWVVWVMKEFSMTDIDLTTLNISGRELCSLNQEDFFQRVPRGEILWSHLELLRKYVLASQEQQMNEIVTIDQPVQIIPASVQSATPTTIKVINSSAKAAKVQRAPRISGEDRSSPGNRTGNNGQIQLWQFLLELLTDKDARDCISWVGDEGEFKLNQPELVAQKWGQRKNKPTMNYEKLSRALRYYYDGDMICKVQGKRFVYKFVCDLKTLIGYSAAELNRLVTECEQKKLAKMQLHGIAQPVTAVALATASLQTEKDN
# How it was run: (§1)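 Human transcription factors fused to GST were expressed in yeast, captured on glutathione beads, given DNA barcodes and pooled with a GST-only negative control. Pools were incubated with 200 nmole of a 16-mer random double-stranded DNA library in Tris/NaCl/DTT/glycerol buffer at room temperature for 30 min. They were then washed, crosslinked with 0.1% formaldehyde, proximity-ligated (BsaI/T4 ligase, 1 h, 37 °C), PCR-amplified and sequenced on an Illumina NextSeq500. Binding signal is each 6-mer's read frequency for a factor divided by its frequency for the GST control.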
# EHF = biological target: T2, EHF (Homo sapiens, UniProt Q9NZC4 1-300)
# T2 sequence: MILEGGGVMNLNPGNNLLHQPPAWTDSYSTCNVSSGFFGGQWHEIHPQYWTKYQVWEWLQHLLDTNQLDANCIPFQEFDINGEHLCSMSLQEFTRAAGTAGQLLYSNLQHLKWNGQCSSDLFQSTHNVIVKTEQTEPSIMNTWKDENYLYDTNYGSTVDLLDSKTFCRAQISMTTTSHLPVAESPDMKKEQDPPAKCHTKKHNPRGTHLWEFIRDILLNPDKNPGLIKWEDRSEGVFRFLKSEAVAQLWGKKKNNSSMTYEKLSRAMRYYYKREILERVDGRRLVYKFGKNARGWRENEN
# How it was run: as §1
# ETV5 = ETV5 (Homo sapiens, UniProt P41161 1-510)
# How it was run: as §1
# ELF3 = biological target: T3, ELF3 (Homo sapiens, UniProt P78545 1-371)
# T3 sequence: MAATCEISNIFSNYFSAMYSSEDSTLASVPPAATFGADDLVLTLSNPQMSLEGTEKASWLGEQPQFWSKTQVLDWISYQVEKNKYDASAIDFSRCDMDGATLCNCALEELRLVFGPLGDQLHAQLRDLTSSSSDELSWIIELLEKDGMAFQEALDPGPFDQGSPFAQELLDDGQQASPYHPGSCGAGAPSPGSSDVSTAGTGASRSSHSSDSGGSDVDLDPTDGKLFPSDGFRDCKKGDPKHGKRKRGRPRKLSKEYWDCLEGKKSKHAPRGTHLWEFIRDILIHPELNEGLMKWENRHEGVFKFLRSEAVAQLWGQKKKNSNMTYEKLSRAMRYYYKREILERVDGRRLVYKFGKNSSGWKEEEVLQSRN
# How it was run: as §1
# ETV5, sequence (P41161 whole entry): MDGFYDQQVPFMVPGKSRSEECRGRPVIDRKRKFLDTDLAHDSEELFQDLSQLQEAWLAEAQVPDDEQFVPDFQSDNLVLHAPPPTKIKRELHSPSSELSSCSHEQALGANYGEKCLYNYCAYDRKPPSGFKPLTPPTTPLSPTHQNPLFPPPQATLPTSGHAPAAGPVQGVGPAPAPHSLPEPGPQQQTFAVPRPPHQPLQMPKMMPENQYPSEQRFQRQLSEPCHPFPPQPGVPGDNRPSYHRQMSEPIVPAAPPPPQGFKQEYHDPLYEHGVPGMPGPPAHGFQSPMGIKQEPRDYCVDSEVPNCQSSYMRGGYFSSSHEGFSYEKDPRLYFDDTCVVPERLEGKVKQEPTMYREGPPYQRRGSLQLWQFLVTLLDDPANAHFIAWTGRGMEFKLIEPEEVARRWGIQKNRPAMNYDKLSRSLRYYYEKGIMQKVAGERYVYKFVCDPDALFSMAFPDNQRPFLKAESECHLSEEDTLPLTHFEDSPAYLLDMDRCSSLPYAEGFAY
sequence,measurement,setting,value
AGAGCT,binding signal,GABPA,"1.04 fold enrichment (6-mer frequency, TF over GST control)"
same,binding signal,EHF,"1.01 fold enrichment (6-mer frequency, TF over GST control)"
same,binding signal,ETV5,"1.03 fold enrichment (6-mer frequency, TF over GST control)"
same,binding signal,ELF3,"1.03 fold enrichment (6-mer frequency, TF over GST control)"
